Structures are written as SMILES. Compounds without any hit were thinned out: in the full panel of roughly 83,000, 20% have a hit.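 For each line, cells grew in 96-well plates with the test compound present at a single concentration for 48 hours.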 Values without a mark were called inactive. Calls of active or inactive are those of the source. The calls were made as follows: active = growth percent below 10; inactive = the rest.

Our source for the growth values is PubChem BioAssay (NCI).

In the assay the test system is HCT-116 colon. Description: NCI-60 one-dose screen, 48 h (100 = growth as untreated, 0 = no growth, -100 = all killed). Particulars: 10 µM unless noted.
Turning to `C=C1C(=O)O[C@H]2[C@H]1CC/C(COC(=O)NCc1cc[nH]c1)=C\CC[C@@]1(C)O[C@@H]21`, the growth was 36.1%.

As to `CSc1nc2sc3c(c2c(=O)n1-c1ccc([N+](=O)[O-])cc1)CCCCC3`, the growth was 84.4%.

Take `O=C(Nn1c2c(sc1=NCc1ccccc1)C(=O)c1ccccc1C2=O)c1cc2ccc1CCc1ccc(cc1)CC2`: the growth is 55.9%.

For `O=C(CN1C(=O)CCC1=O)Nc1ncc(Cc2ccc(F)cc2)s1`, the growth is 104%.

For `Cc1ccc(NC(=S)NNC(=S)NNc2ccccc2)cc1C`, the growth was 116%.

For `CCN(CC)CCOc1ccc(C(=C(C)c2ccc(Cl)cc2)c2ccc(OCCN(CC)CC)cc2)cc1`, the growth is -94.1% (active).

For `COC(=O)[C@]1(C)CCC[C@]2(C)[C@H]3C[C@H]4C(C(C)C)=C[C@]3(CC[C@H]21)[C@H]1[C@@H]4[C@@H](OCCC#N)CC[C@@H]1OCCC#N`, the growth was 15.4%.

Take `COc1ccc(-c2cc(-c3ccc(Cl)cc3)c(C#N)c(=O)n2CCCCC(=O)Nc2ccccc2N)cc1`: the growth is 24.4%.

Turning to `C=C1C(=O)O[C@H]2[C@H]1CC/C(COC(=O)NCc1ccc(Cn3c(=O)sn(CCI)c3=O)cc1)=C\CC[C@@]1(C)O[C@@H]21`, the growth is 20%.

For `CC(=O)OC[C@]12CCC(C)(C)C[C@H]1[C@@]1(O)[C@H](O)C[C@@H]3[C@@]4(C)CCCNC(C)(C)[C@@H]4CC[C@@]3(C)[C@]1(C)CC2`, the growth is 104%.

Regarding `Cc1cc(=O)[nH]c2c(C#N)cnn12`, the growth is 98.5%.

On to `O=C(OCc1ccc2c(Cl)cc(Cl)c(O)c2n1)n1cncn1`, for which the growth is 30.1%.

As to `O=C1/C(=C/c2ccc(-c3ccc(Br)cc3)o2)SC(=S)N1CCc1ccc(O)cc1`, the growth is 75.2%.

Turning to `O=C1CC(N2C(=O)/C(=C/C(Cl)=C\c3ccc([N+](=O)[O-])cc3)SC2=S)C(=O)N1c1ccc(Cl)cc1` (stereo unspecified), the growth is 8.7% (active).

`CCN(CC)c1nc(SCc2ccccc2Cl)ncc1C`: the growth is 94.2%.

`N#Cc1c(-c2ccccc2)cc(-c2ccccc2)n(CCCCCC(=O)Nc2ccccc2N)c1=O`: the growth was 58.1%.

In the case of `CCS/C(Nc1ccccc1)=C(\C#N)C(=O)N/N=C/c1ccc(Cl)cc1Cl`, the growth is 17.5%.

Turning to `N#CC1=C(N)Oc2c(sc3c(Br)cccc23)C1c1ccc(F)cc1` (stereo unspecified), the growth is 11.9%.

`O=C(Cn1c2c(c3ccccc31)CCCC2)Nc1ccc(-c2nc3ccccc3s2)cc1`: the growth is 125%.

In the case of `COc1cc(-c2csc(NC(=O)c3cc(-n4cnc(C)c4)cc(C(F)(F)F)c3)n2)cc(OC)c1OC`, the growth was 40.4%.

For `CCN(CC)CCCN1C(=O)c2c(c(C)c3c(oc4cc(O)ccc43)c2C)C1=O`, the growth was -76.4% (active).

With `COc1cc2oc(-c3cccc(NC(=O)c4cccc(Br)c4)c3)cc(=O)c2c(OC)c1OC`, the growth is 40.2%.

With `O=C(Cn1c(=O)sc2nc3ccccc3nc21)Nc1ncc(Cc2cccc(Cl)c2Cl)s1`, the growth was 102%.

Consider `COc1ccc(OC)c(C(=O)/C=C/c2cc3c(c(OC)c2OC)OCO3)c1`, for which the growth is 43.6%.

In the case of `COC(=O)CCC(=O)C(=O)OC`, the growth is 9.17% [10 mM] (active).

For the compound `O=C1c2c(c3c4ccccc4[nH]c3c3ccc4ccccc4c23)C(=O)N1CCN1CCCCC1`, the growth was 23.1%.

As for `CCO/C=N/C1=C(C#N)C(c2ccc(OC)cc2)c2sc3c(F)cccc3c2O1` (stereo unspecified), the growth was 33.8%.

On to `COCCn1c(-c2csc(-c3cn(C)c4ccc(OC)cc34)n2)cc2cccnc21`, for which the growth is 57.2%.

In the case of `CN1C(=O)/C(=C/c2cn(-c3ccccc3)nc2-c2ccccc2)SC1=S`, the growth is 99.8%.

Consider `CC(C)NC1CCC(Nc2ccnc3cc(Cl)ccc23)CC1` (stereo unspecified), for which the growth is 76.6%.

Consider `O=S(=O)(Nc1cc(Br)c(O)c2ccccc12)c1ccc(F)cc1`, for which the growth is 51%.

Take `CCN(CC)CCOc1ccc(-c2c(-c3ccccc3)c(=O)oc3ccccc23)cc1`: the growth is 65.6%.

Turning to `O=C(/C=C/c1cn(-c2ccccc2)nc1-c1ccc([N+](=O)[O-])cc1)c1ccc(Cl)cc1`, the growth was -12.6% (active).

Take `Cc1cc2c(O)c(-c3cccc(Cl)c3)c3sc(=O)oc3c2cc1C`: the growth is 18.1%.

For the compound `Cc1cccc(Cl)c1NC(=O)c1ccc2nc(NC(=O)NCCN(C)C)sc2c1`, the growth is 92.1%.

With `O=C(c1ccccc1)C1C(=O)N2C(=S)N(c3ccccc3)C(=O)C2C1c1ccc(Cl)cc1` (stereo unspecified), the growth is 96.6%.
